Reference: PubChem BioAssay (NCATS)
Inconclusive results are not listed. Entries that show only a call come without a potency. The source made the active and inactive calls. Calls follow the shape of the dose curve; as a rule, active = well fitted cell-killing curve with a large enough effect; inconclusive = small, poorly fitted or top-dose-only effect, or effect the other way; inactive = no such curve, though single readings can be large or run the other way.
Potency is read from the fitted curve at half-maximal effect.

Assay: Viability qHTS for spleen associated tyrosine kinase inhibitor (SYKi) naive MV4-11 cells (AID 1963823); also: nearly all actives have a fitted effect of over 40% in size
Details: MV4-11 AML viability, CellTiter-Glo luminescence, 72 h; series mostly up to 45 µM
In short: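 SYKi-naive MV4-11 AML cells, 500 per well, were exposed to library compounds for 72 hr at 37 C, 5% CO2. Viability was then read by CellTiter-Glo luminescence after 10 min at room temperature.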
In the case of `CC(=O)N[C@H]1[C@H](O[C@H]2CC[C@@]3(C)C(CC[C@]4(C)C3CC=C3C5CC(C)(C)CC[C@]5(C(=O)O)C(O)C[C@]34C)C2(C)C)O[C@H](CO[C@@H]2O[C@H](C)[C@H](O)[C@H](O)[C@H]2O[C@@H]2OC[C@@H](O)[C@H](O)[C@H]2O)[C@@H](O)[C@@H]1O` (stereo not given in full), the Potency is reported as 3.48 µM (active). For `C[C@@H]1N[C@H]2N(C1=O)c1ccccc1[C@@]2(O)C[C@@H]1C(=O)N[C@@H](C)c2nc3ccccc3c(=O)n21`, the Potency was “inactive”. In the case of `O=C(O)c1cc(-c2c(-c3ccccc3)nn3ccccc23)n[nH]c1=O`, the Potency is reported as “inactive”. In the case of `CN1C2CCC1CC(OC(=O)[C@H](CO)c1ccccc1)C2` (stereo not given in full), the Potency is reported as 0.651 µM (active). With `Cc1cc(O)cc(Oc2cc(C)c(C(=O)O)c(O)c2)c1` the Potency was “inactive”. With `C=C1CC[C@H]2[C@@](C)(CCC[C@@]2(C)C(=O)O)[C@@H]1CCC(C)CCO` (stereo not given in full) the Potency was “inactive”. For `CCCCCCCCCCCCCC[N+](C)(C)Cc1ccccc1`, the Potency was 2.99 µM (active). With `C=C1[C@@H]2CC[C@@H]3[C@@](CCC4C(C(=O)O)(C(=O)O)C[C@@H](O[C@@H]5O[C@H](CO)[C@@H](O)[C@H](O)[C@H]5OC(=O)CC(C)C)C[C@]43C)(C2)[C@H]1O` (stereo not given in full) the Potency was “inactive”. With `C#CCCCn1cc(-c2cccc3c2N[C@@H](C)CC(=O)N3)cn1` the Potency was “inactive”. With `CCC(=O)O[C@H]1C(C)(C)[C@H]([C@@H](O)C(=O)OC)[C@]2(C)C(=O)[C@@]1(O)[C@H]1O[C@]13C1CC(=O)O[C@@H](c4ccoc4)[C@]1(C)CCC32` (stereo not given in full) the Potency was “inactive”. In the case of `Cn1ccc(NC(=O)c2cc(Oc3ccc(C(=O)N4CCC4)c(F)c3)c3c(c2)OC(C)(C)C3)n1`, the Potency is reported as “inactive”. With `Cc1nc(CNc2ncnc3ccc(-c4ccc5c(c4)OCO5)cc23)cs1` the Potency was 14.6 µM (active). In the case of `C=C(COC(=O)CC(C)C)C1Cc2cc(C(C)=O)ccc2O1` (stereo not given), the Potency is reported as “inactive”. With `COc1cc2nc(N3CCN(C(=O)COc4c(OC)cccc4C(C)C)CC3)nc(N)c2cc1OC` the Potency was 20.6 µM (active). In the case of `[N-]=[N+]=N[C@]1(CO)O[C@@H](n2ccc(N)nc2=O)[C@@H](O)[C@@H]1O`, the Potency is reported as “inactive”. With `CC(NC(=O)Cc1cc(F)cc(F)c1)C(=O)NC1C(=O)N(C)c2ccccc2-c2ccccc21` (stereo not given) the Potency was 5.17 µM (active). For `C[C@H](Oc1cc(-n2cnc3ccc(CN4CCN(C)CC4)cc32)sc1C(N)=O)c1ccccc1C(F)(F)F`, the Potency was 1.03 µM (active). For `CCc1c(Cl)c(O)c(Cl)c(O)c1C(=O)O[C@H]1[C@H](O)[C@H](OC)[C@H](OC/C2=C\C=C\C[C@H](O)/C(C)=C\[C@H](CC)[C@@H](O[C@@H]3OC(C)(C)[C@@H](OC(=O)C(C)C)[C@H](O)[C@@H]3O)/C(C)=C/C(C)=C/C[C@@H]([C@@H](C)O)OC2=O)O[C@@H]1C`, the Potency was 7.09 µM (active). For `O=C1NC(c2cccc([N+](=O)[O-])c2)=CCN1c1ccccc1O`, the Potency was “inactive”. With `NC(=O)c1ncn(C2O[C@H](CO)[C@@H](O)[C@H]2O)c1N` (stereo not given in full) the Potency was “inactive”. For `COc1ccc(CCN(C)CCCC(C#N)(c2cc(OC)c(OC)c(OC)c2)C(C)C)cc1OC` (stereo not given), the Potency was 23.7 µM (active). In the case of `COc1cc(C2OCC3C(c4ccc(OC5OC(CO)C(O)C(O)C5O)c(OC)c4)OCC23)ccc1O` (stereo not given), the Potency is reported as “inactive”. With `C=CC(C)(C)c1[nH]c2ccccc2c1C1=C(O)C(=O)C(c2c[nH]c3c(CC=C(C)C)cccc23)=C(O)C1=O` the Potency was 18.4 µM (active). With `C=CC1(C)CC(O)C2(CCC3C(C)(C(=O)O)CCCC3(C)C2=O)C1` (stereo not given) the Potency was “inactive”. For `CC[C@@H](C)[C@H]1C(=O)O[C@H](C(C)C)C(=O)N(C)[C@@H](C(C)C)C(=O)O[C@H](C(C)C)C(=O)N(C)[C@@H](C(C)C)C(=O)O[C@H](CC(C)C)C(=O)N1C`, the Potency was 1.53 µM (active). With `CC1(C(=O)O)CCCC2(C)C3CCC4CC3(CCC12)CC4=O` (stereo not given) the Potency was 13 µM (active). With `CCCC(=O)C1CCN(c2ncnc3c2CN(C(=O)c2ccc(-c4ccccc4)cc2)CC3)CC1` the Potency was 16.4 µM (active). In the case of `C=C1CC[C@@H]2[C@](C)(CO[C@@H]3O[C@H](CO)[C@@H](O)[C@H](O)[C@H]3O)[C@H](O)CC[C@@]2(C)[C@@H]1C/C=C1/C(=O)OC[C@H]1O`, the Potency is reported as “inactive”. In the case of `CCOc1ccc(-c2cc(NC(=O)c3c(F)cccc3F)c(C(=O)O)s2)cc1`, the Potency is reported as “inactive”. With `CC1CCC2(OC1)OC1CC3C4CCC5C[C@@H](O[C@@H]6O[C@H](CO[C@@H]7OC[C@@H](O)[C@H](O)[C@H]7O)[C@H](O)[C@H](O)[C@H]6O)CC[C@]5(C)C4CC[C@]3(C)C1C2C` (stereo not given in full) the Potency was “inactive”. With `CC(C)C[C@H](NC(=O)[C@@H]1O[C@H]1C(=O)O)C(=O)NCCCCN=C(N)N` the Potency was “inactive”. For `CC/C=C\[C@H](O)[C@H](O)C1=C(C)C(=O)[C@]2(O1)C(=O)N[C@@](OC)(C(=O)c1ccccc1)[C@@H]2O`, the Potency was “inactive”. In the case of `O=C(O)CCc1ccc(NCc2cccc3c2CCCN3CCOc2ccccc2)cc1F`, the Potency is reported as “inactive”. In the case of `COC(=O)C1=CO[C@@H](O[C@@H]2O[C@H](CO)[C@@H](O)[C@H](O)[C@H]2O)[C@H]2[C@@H]1[C@H](O)C[C@]2(C)O`, the Potency is reported as “inactive”. With `CC(CCc1ccccn1)(CCc1ccccn1)C(=O)c1ccccc1` the Potency was “inactive”. In the case of `CCOc1ccc(-c2ccc(Cn3c(CC(C)(C)C(=O)O)c(SC(C)(C)C)c4cc(OCc5ccc(C)cn5)ccc43)cc2)cn1`, the Potency is reported as “inactive”. In the case of `C=C/C=C/[C@@H]1OC[C@H](/C=C/C=C/C)[C@H]1O`, the Potency is reported as “inactive”. With `C=C1CCC(OC(C)=O)C2(C)CC3OC(=O)C(C)=C3CC12` (stereo not given) the Potency was “inactive”. With `CCc1c(-c2ccccc2)c(-c2ccccc2)nn1-c1ccccc1-c1cccc(OCC(=O)O)c1` the Potency was “inactive”. For `CC1NC(=O)C(Cc2c[nH]c3ccccc23)NC1=O` (stereo not given), the Potency was “inactive”.
